# Compound activity deposited in PubChem by National Center for Advancing Translational Sciences (NCATS).
# Epigenetic reg = derepresses silenced GFP reporter in murine cells; 0.2% of 280,000 active; murine LDR cells, GFP reporter derepression, 30 h; Potency, µM (top dose mostly 53.9 µM), for the others: at the highest dose GFP activation, actives largely listed as activators; note: potency is the fitted concentration of half-maximal effect; % of control where 0% means no effect; nearly all actives have a fitted effect of over 60% in size
#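 Murine LDR cells carrying a silenced, genomically integrated CMV-driven GFP reporter were exposed to compound for 30 hours at 37 C. After PBS washes, GFP-positive cells (20–120 um objects) were counted by laser-scanning microplate cytometry.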
# CBFb-RUNX1 inh = blocks binding between human CBF-beta and RUNX1; Q01196+Q13951; Potency, µM (titrated, usually from 59.8 µM), without a hit: top-dose activity, negative = inhibition, most hits filed as inhibitors; AID 1477; AlphaScreen CBFb-His/RUNX1-biotin binding, biochemical; 230,000 tested, under 10 active; note: % of control where 0% means no effect
# Target sequence (Q01196 whole entry, looked up): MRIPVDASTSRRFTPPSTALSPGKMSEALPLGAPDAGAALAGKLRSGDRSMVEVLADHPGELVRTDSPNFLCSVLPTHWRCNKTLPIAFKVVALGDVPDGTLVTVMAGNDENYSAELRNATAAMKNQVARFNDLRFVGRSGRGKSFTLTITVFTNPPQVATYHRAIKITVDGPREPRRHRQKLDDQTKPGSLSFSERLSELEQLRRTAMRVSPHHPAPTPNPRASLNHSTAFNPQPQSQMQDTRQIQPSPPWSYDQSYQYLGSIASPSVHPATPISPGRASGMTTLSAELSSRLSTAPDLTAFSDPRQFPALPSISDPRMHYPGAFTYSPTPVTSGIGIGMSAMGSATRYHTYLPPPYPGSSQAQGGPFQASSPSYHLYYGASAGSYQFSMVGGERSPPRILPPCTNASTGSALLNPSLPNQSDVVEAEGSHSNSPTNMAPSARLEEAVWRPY
# Target sequence (Q13951 whole entry, looked up): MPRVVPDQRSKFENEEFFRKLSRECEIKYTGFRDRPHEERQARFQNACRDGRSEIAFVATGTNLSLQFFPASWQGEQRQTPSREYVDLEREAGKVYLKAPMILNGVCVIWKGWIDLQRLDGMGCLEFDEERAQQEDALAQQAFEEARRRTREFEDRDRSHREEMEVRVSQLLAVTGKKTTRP
#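 His-tagged CBF-beta and biotinylated RUNX1 (30 nM each) were premixed 20 min at room temperature, exposed to compound for 15 min, then given nickel-chelate and streptavidin AlphaScreen beads (50 ng each). After 90 min, AlphaScreen signal was read.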
# TR SRC2 fluor cs = counter-screen for TRb-SRC2 inhibitors: fluorescence interference; TRb/SRC2 Texas Red total fluorescence interference; Potency, µM (top dose mostly 106 µM), without a hit: top-dose fluorescence change, negative = quenching; 0.29% of 280,000 active; AID 1479; active = well fitted curve in either direction with a large enough effect; inconclusive = small, poorly fitted or top-dose-only effect; note: potency is the fitted concentration of half-maximal effect; % is set by controls: 0 for no effect and ±100 for the full control effect
#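 Flags fluorescent or light-absorbing compounds by total fluorescence, S + 2P, at 555 nm excitation and 632 nm emission. Mixture: 20 nM Texas Red SRC2 peptide, 0.6 uM human TRb LBD, 1 uM T3, 5% DMSO; compound exposure 5 h at ambient temperature.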
# RGS12 GoLoco inh = inhibitors of human Gai1-RGS12 GoLoco interaction (red fluorophore). Potency, µM (top dose mostly 61.6 µM), without a hit: at the highest dose activity, negative = inhibition, actives largely listed as inhibitors. 0.44% of 230,000 active. Gai1:RGS12 GoLoco peptide FP, rhodamine, 10 min. P63096. AID 880; active = well fitted inhibition curve with a large enough effect, not every such curve was filed as active; inactive = no such curve, though single readings can be large or run the other way; note: potency is the fitted concentration of half-maximal effect; % is set by controls: 0 for no effect and ±100 for the full control effect; nearly all actives have a fitted effect of over 30% in size
# TRb-SRC2 inh = TRbeta-SRC2 interaction inhibition | Potency, µM (doses to about 106 µM), for inactives: at the highest dose activity change, negative = inhibition, usual class: inhibitors | P10828 | TRbeta-SRC2 peptide binding, fluorescence polarization; receptor liganded with 1 µM T3 | AID 1469 | 0.065% of 280,000 active;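 note: potency is the fitted concentration of half-maximal effect; plate controls were bound peptide for no effect and peptide without receptor for full effect; nearly all actives have a fitted effect of over 50% in size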
#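 Fluorescence polarization of 20 nM Texas Red SRC2 peptide (20-aa NR interaction domain) bound to 0.6 uM human TRb ligand-binding domain, with 1 uM T3, after 5 hr at ambient temperature; inhibition seen as decreased polarization.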
# * hit, by the source's call; ? = inconclusive; . = not tested or not shown; ! = repeats disagree; [ ] = dose if it differs, or a comment. An excerpt weighted towards active compounds, which were near 0.71% of everything screened. Unless noted, calls come from the whole dose curve; as a rule, active = well fitted curve in the direction sought with a large enough effect; inconclusive = small, poorly fitted or top-dose-only effect, or another doubt; inactive = no such curve, though single readings can be large; an effect the other way counts as inactive or inconclusive.
SMILES,Epigenetic reg,CBFb-RUNX1 inh,TR SRC2 fluor cs,RGS12 GoLoco inh,TRb-SRC2 inh
O=C(c1ccc(Br)cc1)N1CCC(c2nc3ccccc3s2)CC1,-1%,.,5%,.,8%
COC(=O)c1ccc(NC(=O)C(=O)NCCc2csc(-c3ccc(C(F)(F)F)cc3)n2)cc1,3%,.,3%,.,-6%
CN1CCC(=C2c3ccccc3C=Cc3ccccc32)CC1,-1%,4%,5%,12%,-4%
CC(O)c1cccc2cc(C(O)CNC(C)(C)C)oc12 (centres undefined),.,4%,2%,.,-5%
Cc1ccc2c(c1)-c1ncc(C(=O)c3ccccc3O)cc1CO2,2%,.,4%,.,6%
N#C/C(=C\c1ccc(OC(=O)c2ccc(Cl)s2)cc1)c1nc2ccccc2[nH]1,16%,-1%,0%,62%,1%
O=C(O)/C=C/C(=O)Nc1ccc(OC(F)(F)F)cc1Br,0%,15%,-8%,-2%,32µM*
CCCN(CCC)CCCNC(=O)c1nn(C)c2c1CS(=O)(=O)c1ccccc1-2,0%,.,50µM*[quencher],.,-17%
Cc1c(N(C)CS(=O)(=O)O)c(=O)n(-c2ccccc2)n1C,7%,4%,2%,28µM*!,-13%
O=C1C=CC(=O)C2=C1C1c3ccccc3C2c2ccccc21,0%,-14%,-1%,18µM*,-3%
CC(=O)OCC1OC(Oc2cc(OC(C)=O)c3c(=O)cc(-c4ccc(OC(C)=O)c(OC(C)=O)c4)oc3c2)C(OC(C)=O)C(OC(C)=O)C1OC(C)=O (centres undefined),19%,-8%[21.7 µM],-4%,3%,7%
C[N+]12CCCCC1[C@@H](CO)CCC2 (some centres undefined),0%,11%,-2%,4.5µM*,-2%
COc1ccc2oc(=O)c(C(=O)C[n+]3cccc(C)c3)cc2c1,-2%,1%,0%,10µM*,-4%
CCN(CC)c1ccc(/C=C/c2nc3ccccc3s2)cc1,?,11%,0%,19%,-6%
COc1ccc(CCn2c(O)cc3nn(-c4nc5ccccc5s4)c(=O)c-3c2C)cc1,0%,.,22µM*[quencher],62%,?
CC(C)(C)C1CCC(O)CC1 (centres undefined),.,.,-4%[201 µM],.,0%[201 µM]
Cc1cccc(OCC(=O)Nc2ccc(-c3nc4cc(C)ccc4o3)c(O)c2)c1,3%,.,-2%,.,3%
CCOC(=O)[C@@H](N)CS,.,.,-5%,8%,4%
O=C1c2c(O)ccc(O)c2C(=O)c2c(NCCNCCO)ccc(NCCNCCO)c21,13µM*!,?,-10%,14%,-18%
CCOC(=O)c1cnc2c(C)cc(C)cc2c1NCCN1CCOCC1,-1%,.,-9%,.,2%
CSC1=NC2C(N1)N(C)C(=O)N2C (centres undefined),-1%,-2%,0%,16µM*,-9%
CCOC(=O)[C@H](C)Oc1ccc(Oc2nc3ccc(Cl)cc3o2)cc1,.,.,-1%[201 µM],.,5%[201 µM]
CCN(CC)c1ccc2cc(-c3nc4ccccc4n3C)c(=O)oc2c1,7.1µM*,16%,-4%,11%,3%
COC(=O)C1CSc2[nH]c(=O)sc2C1c1ccc(O)c(OC)c1 (centres undefined),-1%,-2%,0%,20µM*,7%
CCN(CC)c1ccc2cc(-c3nc(-c4ccc(Cl)cc4Cl)cs3)c(=O)oc2c1,2.8µM*,.,-1%,.,2%
SMILES,Epigenetic reg,CBFb-RUNX1 inh,TR SRC2 fluor cs,RGS12 GoLoco inh,TRb-SRC2 inh
CCOC(=O)CC1(C)OCC(C[N+]2(C)CCCCC2)O1 (centres undefined),0%,4%,2%,11µM*,-2%
COc1cc(-c2ccc(N=Nc3ccc4c(S(=O)(=O)O)cc(S(=O)(=O)O)c(N)c4c3O)c(OC)c2)ccc1N=Nc1ccc2c(S(=O)(=O)O)cc(S(=O)(=O)O)c(N)c2c1O,-1%,.,16µM*[fluorescent],30%,25µM*
CCOC(=O)c1cnc2c(C)cc(C)cc2c1Nc1ccc(S(=O)(=O)Nc2ncccn2)cc1,-1%,-2%,35µM*[quencher],-16%,-13%[53 µM]
Cc1ccc(S(=O)(=O)Cc2ccc(C(=O)N3CCN(c4cccc(Cl)c4)CC3)o2)cc1,5%,.,-2%,.,4%
Cc1ccc(-c2noc(-c3ccccc3NC(=O)C3CC(=O)N(c4cccc(C)c4)C3)n2)cc1 (centres undefined),16µM*,.,-2%,.,0%
Cc1cc(C)c2c(=O)n(CC(=O)NC3CCCC3)sc2n1,0%,5%,-4%,3.5µM*,-1%
CC(C)(C)OC(=O)[C@H](C1N[C@@H](C(=O)O)C(C)(C)S1)N1C(=O)c2ccccc2C1=O (some centres undefined),.,.,.,0%[14.2 µM],.
N[C@@H]1[C@@H](O)[C@H](O)[C@@H](CO)O[C@H]1O,.,.,-1%[201 µM],.,0%[201 µM]
CCOC(=O)c1ccc(-c2ccc(/C=C(\C#N)C(=O)Nc3c(C)cccc3Cl)o2)cc1,11µM*,.,-1%,.,0%
CCC(C(=O)C(C)C(O)C(C)CCc1ccc(C)c(O)c1C(=O)O)C1OC(CC)(C2CC[C@@](O)(CC)C(C)O2)CC1C (some centres undefined),0%,14%,0%,13%,2%
CCOC(=O)c1nn(-c2ccccc2)c(=O)c(C#N)c1C,-5%,3%,2%,-26%,-18%
CN(C)c1ccc(/C=C(\C#N)c2nc3ccccc3c(=O)[nH]2)cc1,6.3µM*,.,0%,.,-2%
O=C(Cn1c2ccccc2c(=O)c2ccccc21)N/N=C/c1cc([N+](=O)[O-])ccc1N1CCCCCC1,20µM*,-3%,-3%,79%,-9%
O=C(O)c1ccc(C(=O)O)c(C(=O)O)c1,.,.,-6%[201 µM],.,-1%[201 µM]
COc1ccc(-c2ccc3c(N)c(C(=O)Nc4ccc(C(F)(F)F)cc4)sc3n2)cc1OC,0%,.,-11%,.,2%
COc1ccc(N)c2c1C(=O)c1ccccc1C2=O,-3%,?,50µM*[fluorescent],48%,32µM*
CC1(C)Oc2ccc3ccc(=O)oc3c2-c2cnoc21,0%,-2%,-3%,10µM*,7%
C=CCOc1ccc(C2OC34CCCCC3C(C#N)(C#N)C2(C#N)C(=N)O4)cc1 (centres undefined),-1%,-6%,2%,-73%,3%
COc1cc(C(=O)Oc2c(CN3CCOCC3)cc(Cl)c3cccnc23)cc(OC)c1OC,?,.,0%,7%,-1%
CC(=O)[C@]1(O)Cc2c(O)c3c(c(O)c2[C@@H](O[C@H]2C[C@H](N)[C@H](O)[C@H](C)O2)C1)C(=O)c1c(O)cccc1C3=O,?,-22%,45µM*[fluorescent],0.79µM*,22µM*
Cc1sc(-c2cc3c([nH]c2=O)CC(c2ccccc2)CC3=O)nc1-c1ccc(Cl)cc1 (centres undefined),18µM*,.,-1%,.,1%
CC(C)CCC[C@@H](C)[C@@H]1CC[C@H]2C3=CC=C4CC(O)CC[C@]4(C)[C@H]3CC[C@@]21C (some centres undefined),.,?,-1%,.,-10%
COc1ccc(N2CCN(S(=O)(=O)c3ccc(OC)c(-c4noc(C)n4)c3)CC2)cc1,5µM*,.,-2%,.,4%
